This is a sample that favours compounds with a hit; in the whole collection about 4.1% have one here.
NALP1 inh: inhibitors of NALP1 inflammasome in yeast; S. cerevisiae NALP1/ASC/caspase-1 growth, X-gal OD620, 72 h; AID 2071; inhibition, % at 10 µM; actives 0.61% (n = 280,000); in the data active = inhibition mostly above about 24%, no sharp cut-off; inactive = mostly below about 32%
tim23-1 inh: growth inhibitors of tim23-1 mutant yeast. S. cerevisiae tim23-1 growth, BacTiter-Glo luminescence, 24 h. inhibition, % at 20 µM. actives 1.3% (n = 330,000);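 active = growth inhibition of the mutant yeast at or above 50%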;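 also: temperature-sensitive mutant grown at 25 °C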
TIM10 inh: growth inhibitors of TIM10 yeast strain | S. cerevisiae TIM10 strain growth, BacTiter-Glo luminescence, 24 h | inhibition, % at 10 µM | actives 1.4% (n = 330,000);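 active = inhibition of 40% or more at the single tested concentration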;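 also: wild-type TIM10 isogenic control strain grown at permissive 25 °C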
NALP3 yeast inh: blocks the NALP3 inflammasome reconstituted in yeast. Yeast reconstituted NLRP3/ASC/caspase-1, beta-gal luminescence, 24 h. inhibition, % at 10 µM. actives 0.39% (n = 330,000);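 active = inhibition of 50% or more; inactive = inhibition below 50%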
tim10-1 inh: inhibits growth of tim10-1 mutant yeast; S. cerevisiae tim10-1 ts strain growth, BacTiter-Glo, 24 h; inhibition, % at 20 µM; actives 2.2% (n = 330,000); AID 463190;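 active = inhibition of at least 40%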;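 also: mutant grown at 25 °C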
tim10-1 confirm: tim10-1 yeast growth inhibition, confirmed. shares compounds with tim10-1 inh. S. cerevisiae tim10-1 ts strain growth, BacTiter-Glo, 24 h. inhibition, % at 20 µM. actives 56% (n = 7,400). AID 463213;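 active = inhibition of yeast growth at or above a set limit in either of two repeat tests at 20 µM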;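 also: tim10-1 mutant grown at permissive 25 °C to find synthetic lethal compounds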
tim10 confirm: TIM10 yeast growth inhibition, confirmed; shares compounds with TIM10 inh; AID 463215; inhibition, % at 10 µM; S. cerevisiae tim10 strain growth, BacTiter-Glo luminescence, 24 h; actives 63% (n = 4,600);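 active = inhibition of yeast growth at or above a set limit in either of two replicates at 10 µM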; also: this counterscreen used the strain with wild-type TIM10
tim23-1 confirm: confirmation of tim23-1 mutant yeast growth inhibitors; shares compounds with tim23-1 inh; S. cerevisiae tim23-1 growth, BacTiter-Glo luminescence, 24 h; inhibition, % at 20 µM; actives 83% (n = 4,400); AID 463218;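 active = inhibition above about 39% in either of two replicate wells at 20 µM, limit read from the data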;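 also: temperature-sensitive tim23-1 mutant grown at 25 °C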
Each line names hits and unclear results; the compound was inactive in the other large screens (follow-up assays come after a bar, where shown).

COc1ccc(CNC(=O)CSc2nc3ccc(C)cc3[nH]2)cc1OC	none
CCOc1ccc(NC(=O)CCNS(=O)(=O)c2ccc3c(c2)CC(C)N3C(C)=O)cc1 (stereo unspecified)	none
O=S(=O)(NCCSCc1ccc(Cl)c(Cl)c1)c1ccc2c(c1)OCCO2	tim23-1 inh 54.8, TIM10 inh 52.5, tim10-1 inh 46.7 (no result: NALP1 inh) | tim10-1 confirm 33.1 | tim10 confirm 35.6 | tim23-1 confirm 49.3
Clc1ccc(/C=C/c2nc3ccccc3[nH]2)c(Cl)c1	tim23-1 inh 62.1, TIM10 inh 49.9, tim10-1 inh 41.1 | tim10-1 confirm 41.0 | tim10 confirm 32.5 | tim23-1 confirm 75.8
CCOc1ccccc1NC(=O)c1ccc2c(c1)C(=O)N(CC)C2=O	none
CCOn1c(=O)c(-c2cccs2)[n+]([O-])c2ccccc21	tim23-1 inh 61.8, tim10-1 inh 56.7 | tim10-1 confirm 41.1 | tim23-1 confirm 67.5
Nc1ccc2c(c1)C(=O)c1ccccc1C2=O	none (no result: NALP1 inh)
O=C(Nc1cccc([N+](=O)[O-])c1)c1cccc(C(=O)Nc2cccc([N+](=O)[O-])c2)c1	none
Cc1ccccc1OCC(=O)N=Nc1c(O)n(C)c2ccccc12	none
CCOC(=O)C1CCCN(S(=O)(=O)CCNC(=O)c2ccc3c(c2)OCO3)C1 (stereo unspecified)	none (no result: NALP1 inh)
CC1(C)CC(=O)C(C(=O)c2ccccc2)C(=O)C1	none
CCOC(=O)c1ccc(NC(=O)CCC2COc3ccccc3O2)cc1 (stereo unspecified)	tim23-1 inh 53, tim10-1 inh 41 | tim10-1 confirm 36 | tim23-1 confirm 48
COCCn1c(N/N=C(C)/C=C/c2ccccc2)nc2c1c(=O)[nH]c(=O)n2C	none (no result: tim23-1 inh, TIM10 inh, NALP3 yeast inh, tim10-1 inh)
CC1CCN(S(=O)(=O)c2ccc(Cl)cc2)CC1	tim23-1 inh 54.5, TIM10 inh 42.4, tim10-1 inh 40.2 | tim10-1 confirm 35.8 | tim10 confirm inactive | tim23-1 confirm 40.2
COc1ccc(Br)cc1CN(C)C(=O)c1cnc(C)cn1	none
O=C(NCCN1C(=O)S/C(=C\c2ccc(Cl)cc2Cl)C1=O)C1=COCCO1	tim23-1 inh 57.3, TIM10 inh 46.9, tim10-1 inh 40.7 (no result: NALP1 inh) | tim10-1 confirm 47.1 | tim10 confirm 48.1 | tim23-1 confirm 66.8
COC(=O)c1ccccc1NC(=O)CCS(=O)(=O)c1ccc(Br)s1	tim23-1 inh 55, tim10-1 inh 44 | tim10-1 confirm 44 | tim23-1 confirm 47
CN(C)/C=C/C(=O)c1ccc(-c2ccc(Cl)cc2Cl)o1	none
C/C(=N\Nc1nc(C)cc(-c2ccccc2)n1)c1ccc(C)o1	tim23-1 inh 52.4, TIM10 inh 44.8, tim10-1 inh 49.1 | tim10-1 confirm 32.5 | tim10 confirm inactive | tim23-1 confirm 48.7
CC(C)N(CCC(=O)c1ccc2ccccc2c1)Cc1ccccc1	tim23-1 inh 58, tim10-1 inh 92 (no result: NALP1 inh) | tim10-1 confirm 92 | tim23-1 confirm 86
Oc1c(Cl)cc(Cl)cc1C=Nc1ccc2c(c1)OCCO2	tim23-1 inh 77, TIM10 inh 47, tim10-1 inh 46 | tim10-1 confirm inactive | tim10 confirm 32 | tim23-1 confirm 81
CCOC(=O)c1ccsc1NC(=O)CCS(=O)(=O)c1ccccc1	tim23-1 inh 62, TIM10 inh 43, tim10-1 inh 54 | tim10-1 confirm 42 | tim10 confirm 38 | tim23-1 confirm 51
CCOC(=O)c1sc(NC(=O)c2ccc(Br)o2)cc1C	none
CN(C)C(=O)c1ccc2c(c1[N+](=O)[O-])C(=O)c1ccccc1C2=O	tim23-1 inh 60.8, TIM10 inh 69.0, tim10-1 inh 71.4 | tim10-1 confirm 61.2 | tim10 confirm 62.8 | tim23-1 confirm 58.2
S=C(NCc1ccco1)N1CCN(Cc2ccc(Cl)cc2Cl)CC1	tim23-1 inh 70, TIM10 inh 48, tim10-1 inh 51 | tim10-1 confirm 54 | tim10 confirm 43 | tim23-1 confirm 62
CCOCCCNC(=O)C(c1ccccc1)N(Cc1ccc2c(c1)OCO2)C(=O)c1ccccc1O (stereo unspecified)	none
O=C(CN1CC(c2ccccc2)CC1=O)N/N=C/c1cc(Br)ccc1O (stereo unspecified)	tim23-1 inh 56.1, tim10-1 inh 41.3 | tim10-1 confirm inactive | tim23-1 confirm 50.3
CCOCC(=O)Nc1nc2ccccc2s1	none
C=CCn1c(O)c(N=NC(=O)CNC(=O)Cc2ccccc2)c2ccccc21	none

Source: PubChem (Sanford-Burnham Center for Chemical Genomics)
